The results in this text go back to PubChem BioAssay (NCI).

The panel holds about 83,000 compounds, 20% with a hit somewhere; the sample as a whole holds those more often.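 Single-dose data. Exposure time 48 hours. Values below 10 considered active.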 Active and inactive are the calls of the source.

The test system of the assay is TK-10 renal. In words: NCI-60 one-dose screen, 48 h (100 = growth as untreated, 0 = no growth, -100 = all killed). The conditions noted are these: 10 µM unless noted.
In the case of `CCN(CC)CCCCCCNc1cc(OC)cc2cccnc12`, the growth was 130% (inactive).
With `COc1ccccc1Nc1cc(O)c2c(=O)cc(-c3ccccc3)oc2c1` the figure was 66.3% (inactive); with `COc1ccc(C(O)c2cc3c(N)c(C(=O)Nc4ccc(Cl)cc4)sc3nc2C)cc1` (stereo not given), 42.4% (inactive).
The result for `COc1cc(NCC(O)CN(CC(C)C)CC(C)C)c2nc(C)ccc2c1` (stereo not given) reads 105% (inactive); that for `CCCCCCCCCCN=C(N)N=C(N)N`, 40.8% (inactive).
Consider `COc1ccc(C(O)c2cc3c(N)c(C(=O)Nc4cccc(Br)c4C)sc3nc2C)cc1` (stereo not given), for which the growth is 27% (inactive).
Regarding `CCCCCCCCCCCCCCCCCCOc1ccccc1N`, the growth was 103% (inactive).
With `CC(=O)O[C@H]1CC[C@@]2(C)[C@@H](CC[C@@H]3[C@@H]2CC[C@@]2(C)[C@H]3CC[C@]2(O)C(C)=O)C1` the figure was 99.2% (inactive).
On to `CCC1(CC)NC(=O)c2c(c3ccc(Cl)c(Cl)c3n2C)C1C#N` (stereo not given), for which the growth is 127% (inactive).
The result for `COc1ccc(C2CC(c3cccc(Nc4ccncc4)c3)=NN2c2cc(Cl)cc(Cl)c2)cc1` (stereo not given) reads 63.2% (inactive).
In the case of `CC(=O)Nc1ccc(S(=O)(=O)NC2CCCCC2)cc1`, the growth was 90.2% (inactive).
With `Clc1ccc(N2N=C(c3cccc(Nc4ccncc4)c3)CC2c2ccccc2)cc1` (stereo not given) the figure was 106% (inactive); with `CN1C2CCC1CN(c1cnc(C(=O)Nc3cc(F)cc4cccnc34)cn1)C2`, 77.2% (inactive); with `C=Cc1cc[n+](CCCCCCCCCCCC)cc1`, 137% (inactive).
On to `CCCCCCCCCCCCCCCC(=O)OC[C@@]1(O)C[C@@]23CC[C@@H]4C(C)(C)[C@H](O)CC[C@@]4(C)[C@@H]2CC[C@H]1C3`, for which the growth is 101% (inactive).
